Assay outcomes from PubChem BioAssay.
HDAC3 inh: blocks human histone deacetylase 3; recombinant HDAC3, fluorogenic peptide/trypsin coupled, fluorescence; inhibition, % at 8.3 µM; 0.15% of 320,000 active; in the data active = inhibition above about 26%, passing the limit was not always enough
PDI inh: blocks human protein disulfide isomerase activity. P07237. PDI insulin aggregation turbidity, A650, 90 min. inhibition, % at 10 µM. 0.052% of 350,000 active;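 active = mean inhibition across replicates of 30% or more, whatever share of single replicates reach that level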
SIRT5 inh: blocks human SIRT5 desuccinylation of peptide; 1.1% of 330,000 active; Purified SirT5, succinyl-peptide AMC, trypsin-coupled fluorescence; inhibition, % at 15 µM; AID 652115; in the data active = inhibition above about 15%
Target sequence (Q9NXA8 whole entry, looked up): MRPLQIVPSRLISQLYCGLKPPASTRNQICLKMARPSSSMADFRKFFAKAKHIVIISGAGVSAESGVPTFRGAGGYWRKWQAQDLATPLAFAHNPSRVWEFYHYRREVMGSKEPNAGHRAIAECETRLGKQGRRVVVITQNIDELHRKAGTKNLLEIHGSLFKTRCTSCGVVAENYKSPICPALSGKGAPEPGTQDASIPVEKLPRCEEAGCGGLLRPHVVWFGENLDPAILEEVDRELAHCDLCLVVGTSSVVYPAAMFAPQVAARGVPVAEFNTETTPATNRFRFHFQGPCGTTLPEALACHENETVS
ERp5 inh: blocks human ERp5 reductase activity on insulin; 0.05% of 350,000 active; inhibition, % at 9.99 µM; Q15084; ERp5 insulin aggregation, absorbance 650 nm, 90 min;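 active = mean replicate inhibition above about 25%, with every replicate also reaching it, limit read from the data, passing the limit was not always enough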
ERAP1 inh: blocks human ERAP1 aminopeptidase activity. recombinant ERAP1, Leu-AMC fluorescence, 60 min. inhibition, % at 10.7 µM. 0.15% of 340,000 active;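 active = mean replicate inhibition of at least 30%, or all replicates individually reaching that 30% level; inactive = mean below 30% and not every replicate reaching it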;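 also: 0% = neutral control wells and 100% = L-leucinethiol positive control wells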
Active calls of the source: *. This is one part of a sample in which hits are shown more often than they occur.

Results for O=C(Nc1nc(-c2ccc(Cl)cc2Cl)cs1)c1ccc(OCC2CCCO2)cc1 (stereo not drawn) ?
HDAC3 inh: 1.9; PDI inh: 5.9; SIRT5 inh: 111.7*; ERp5 inh: 3.0; ERAP1 inh: 3.3

What do the screens show for `O=C(Cc1ccccn1)NCC[C@H]1CC[C@H](NS(=O)(=O)c2ccccc2)[C@H](CO)O1`?
SIRT5 inh: 15.6*; ERp5 inh: 2.3; ERAP1 inh: 10.3

Results for CCS(=O)(=O)Nc1ccc2c(c1)C(=O)N(C)C[C@@H](OC)[C@@H](C)CN(C(=O)C1CC1)[C@@H](C)CO2 ?
SIRT5 inh: -3.9; ERp5 inh: -2.4; ERAP1 inh: 0.3

Results for CC1=C(C(=O)N2CCOCC2)CC(CC(=O)NCCCN(C)C)C(=O)N1CCC1=CCCCC1 (stereo not drawn) ?
PDI inh: 0.7; SIRT5 inh: -0.4; ERp5 inh: -1.0

What do the screens show for `C[C@H]1CN([C@@H](C)CO)C(=O)Cc2cc(NS(=O)(=O)c3cccs3)ccc2O[C@@H]1CN(C)C(=O)NC1CCCCC1`?
SIRT5 inh: 2.9; ERp5 inh: 8.3; ERAP1 inh: -0.4

What do the screens show for `CCCNC(=O)N1C[C@@H](O)COC[C@@H]2O[C@H](CC(=O)N3CCC(Cc4ccccc4)CC3)CC[C@H]21`?
SIRT5 inh: 22.8*; ERp5 inh: 0.4; ERAP1 inh: -1.9

What do the screens show for `CCCC#Cc1cnc2c(c1)C(=O)N([C@H](C)CO)C[C@@H](C)[C@@H](CN(C)C(=O)Cc1ccncc1)O2`?
SIRT5 inh: -5.6; ERp5 inh: -2.9; ERAP1 inh: 1.5

Results for Cc1ccc(S(=O)(=O)N[C@H]2CC[C@@H](CCNC(=O)Nc3ccc(Cl)cc3)O[C@H]2CO)cc1 ?
SIRT5 inh: 102.7*; ERp5 inh: -4.3; ERAP1 inh: 1.0

What do the screens show for `COc1ccccc1C#Cc1ccc([C@H]2[C@@H](CO)N3CCCCN(C(=O)C4CC4)C[C@@H]23)cc1`?
SIRT5 inh: 5.2; ERp5 inh: 1.1; ERAP1 inh: 4.6

What do the screens show for `C[C@H](CO)N1C[C@H](C)[C@@H](CN(C)C(=O)Nc2ccc(F)cc2)Oc2ccc(NS(=O)(=O)c3cccs3)cc2CC1=O`?
SIRT5 inh: -3.4; ERp5 inh: 3.8; ERAP1 inh: -1.8

What do the screens show for `Cn1cnc(S(=O)(=O)N2C[C@@H](O)COC[C@@H]3O[C@@H](CC(=O)NC4Cc5ccccc5C4)CC[C@H]32)c1`?
SIRT5 inh: -19.0; ERp5 inh: 3.8; ERAP1 inh: -0.8

What do the screens show for `CC1(NCc2ccc(Cl)cc2)COP(=O)(NCc2ccccc2)OC1` (stereo not drawn)?
PDI inh: 0.7; SIRT5 inh: 15.8*; ERp5 inh: -5.5; ERAP1 inh: -0.8

What do the screens show for `Cc1sc2nc(N3CCOCC3)[nH]c(=O)c2c1-c1ccccc1`?
HDAC3 inh: -2.9; PDI inh: 1.1; SIRT5 inh: 31.3*; ERp5 inh: -1.3; ERAP1 inh: 0.0

How did COc1ccccc1CNC(=O)C[C@H]1CC[C@@H]2[C@H](COC[C@H](O)CN2C(=O)Nc2ccccc2)O1 do in these assays?
SIRT5 inh: 3.3; ERp5 inh: -1.4; ERAP1 inh: -3.7

What do the screens show for `Cc1nnc(SCC(=O)Nc2ncc3c(n2)CCCC3=O)s1`?
HDAC3 inh: -3.0; PDI inh: -11.0

How did C[C@@H]1CN([C@@H](C)CO)C(=O)c2cc(-c3cccc(F)c3)cnc2O[C@@H]1CN(C)C(=O)C1CCC1 do in these assays?
SIRT5 inh: -1.2; ERp5 inh: -0.7; ERAP1 inh: -2.1

What do the screens show for `O=C(N[C@H]1CC[C@@H](CCNS(=O)(=O)c2cccc(Cl)c2)O[C@H]1CO)c1ccccc1`?
SIRT5 inh: 0.9; ERp5 inh: 2.2; ERAP1 inh: 1.8

Results for C[C@@H]1CN([C@H](C)CO)S(=O)(=O)c2ccc(C#Cc3ccc(F)cc3)cc2O[C@H]1CN(C)S(=O)(=O)c1ccc(F)cc1 ?
SIRT5 inh: 26.2*; ERp5 inh: -5.7; ERAP1 inh: -3.1

How did Cc1ccc(-c2ccc([C@H]3[C@H](CO)N4C(=O)CN(C(=O)c5ccncc5)C[C@@H]34)cc2)cc1 do in these assays?
SIRT5 inh: 1.0; ERp5 inh: 8.0; ERAP1 inh: 1.7

How did CCCNC(=O)C[C@@H]1C[C@H]2c3cc(NC(=O)CC4CC4)ccc3O[C@H]2[C@H](CO)O1 do in these assays?
SIRT5 inh: 0.0; ERp5 inh: 61.6*; ERAP1 inh: 1.6

What do the screens show for `C[C@@H]1CN([C@H](C)CO)C(=O)c2cccc(NC(=O)Nc3ccc(C(F)(F)F)cc3)c2O[C@H]1CN(C)Cc1ccc2c(c1)OCO2`?
SIRT5 inh: 2.4; ERp5 inh: -1.3; ERAP1 inh: 1.1

How did CCC(=O)N1[C@H](CO)[C@@H](c2ccccc2)C12CN(CCC(F)(F)F)C2 do in these assays?
SIRT5 inh: 15.4*; ERp5 inh: -6.4; ERAP1 inh: -1.4

How did CC(=O)N(c1nc(/C=C\C(=O)O)cs1)c1ccccc1F do in these assays?
HDAC3 inh: -1.1; PDI inh: 1.0; SIRT5 inh: 16.9*; ERp5 inh: -8.8

How did COc1ccc2c3c([nH]c2c1)[C@H](CO)N(Cc1ccccc1)CC31CN(C)C1 do in these assays?
SIRT5 inh: -4.5; ERp5 inh: 3.8; ERAP1 inh: -3.1

How did COc1cccc(S(=O)(=O)N(C)C[C@@H]2Oc3cc(C4=CCCC4)ccc3S(=O)(=O)N([C@@H](C)CO)C[C@@H]2C)c1 do in these assays?
SIRT5 inh: 14.8; ERp5 inh: 3.8; ERAP1 inh: -0.2

What do the screens show for `COc1ccc(S(=O)(=O)N(C)C[C@H]2OCCCC[C@H](C)Oc3ccc(NS(=O)(=O)c4ccc(C)cc4)cc3C(=O)N([C@H](C)CO)C[C@H]2C)cc1`?
SIRT5 inh: 28.6*; ERp5 inh: 0.6; ERAP1 inh: 0.2

Results for Cc1ccc(-c2cnc3c(c2)C(=O)N([C@@H](C)CO)C[C@@H](C)[C@H](CN(C)C)O3)cc1 ?
SIRT5 inh: -1.4; ERp5 inh: -1.9; ERAP1 inh: 2.9

What do the screens show for `C[n+]1c2n(c3ccccc31)N=C(c1ccccc1)CS2`?
HDAC3 inh: 31.2*; PDI inh: 8.8; SIRT5 inh: -3.1; ERp5 inh: -14.7; ERAP1 inh: -4.2

What do the screens show for `O=C(NC1CCCCC1)N[C@H]1CC[C@@H](CC(=O)N2CCOCC2)O[C@H]1CO`?
SIRT5 inh: -0.9; ERp5 inh: -1.0; ERAP1 inh: -4.2

How did O=C(C1CCCCC1)N1CC2(C1)[C@@H](c1ccccc1)[C@@H](CO)N2Cc1cncnc1 do in these assays?
SIRT5 inh: -1.8; ERp5 inh: 0.8; ERAP1 inh: -0.8

What do the screens show for `C[C@H]1CN([C@@H](C)CO)C(=O)c2cc(NC(=O)CCN3CCOCC3)ccc2O[C@H]1CN(C)C(=O)Nc1ccc2c(c1)OCO2`?
SIRT5 inh: 19.6*; ERp5 inh: -0.8; ERAP1 inh: 1.0
